Screening data from PubChem BioAssay.
A selection: hits, their analogues and other compounds. The true share with any hit is near 14%.
Giardia FBPA inh: inhibitors of Giardia lamblia fructose-1,6-bisphosphate aldolase. A8B2U2. purified Giardia FBPA. Potency, µM (top dose mostly 59.6 µM), most hits filed as inhibitors. actives 0.71% (n = 290,000). AID 2451; also: nearly all actives have a fitted effect of over 55% in size
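40 nM FBPA preincubated 10 min at RT with compound (up to 57.5 uM final), then substrate plus GAPDH/TPI/NAD/arsenate coupling and diaphorase/resazurin added. Fluorescence read after 20 min at RT, 525/598 nm.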
Shiga inhibitor: blocks Shiga toxin action in Vero cells; Vero cells, Shiga toxin protein synthesis inhibition reporter; inhibition, % at 38.7 µM; actives 9.2% (n = 290,000); AID 2315; in the data active = inhibition mostly above about 28%, no sharp cut-off; inactive = mostly below about 43%
LmPK inhibitor: LmPK (Leishmania mexicana) enzyme inhibition; Q27686; purified LmPK, Kinase-Glo ATP luminescence, 1 h; Potency, µM (titrated, usually from 57.5 µM), actives largely listed as inhibitors; actives 0.37% (n = 290,000)
Target sequence (Q27686 whole entry, looked up): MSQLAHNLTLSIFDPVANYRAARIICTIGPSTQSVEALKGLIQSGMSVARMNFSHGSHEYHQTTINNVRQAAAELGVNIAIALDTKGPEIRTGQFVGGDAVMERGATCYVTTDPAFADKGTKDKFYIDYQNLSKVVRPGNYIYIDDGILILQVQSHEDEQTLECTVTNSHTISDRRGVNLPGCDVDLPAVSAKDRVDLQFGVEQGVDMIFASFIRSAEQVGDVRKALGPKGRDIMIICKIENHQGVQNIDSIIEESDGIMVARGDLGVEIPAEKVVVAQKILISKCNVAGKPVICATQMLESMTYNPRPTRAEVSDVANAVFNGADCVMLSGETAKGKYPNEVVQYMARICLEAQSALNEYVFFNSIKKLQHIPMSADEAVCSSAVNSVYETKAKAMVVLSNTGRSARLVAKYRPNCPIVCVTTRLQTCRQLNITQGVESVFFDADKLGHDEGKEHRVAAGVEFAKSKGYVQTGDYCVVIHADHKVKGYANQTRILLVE
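Kinase-Glo luminescence read after 1 h RT reaction of 0.1 nM LmPK with 0.5 mM PEP and 0.1 mM ADP. Activity scaled between uninhibited and enzyme-free controls.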
NS1 function inh: inhibitors of influenza NS1 protein function | Potency, µM (highest dose often 46.1 µM) | actives 0.4% (n = 270,000); calls by dose curve; also: actives are rising curves; nearly all actives have a fitted effect of over 50% in size
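Read-out: OD600 growth recovery of NS1-expressing budding yeast. Cells grown overnight at 30C in -URA glucose medium, washed, resuspended and diluted 1:100 in 2% galactose assay medium, pH 6.0. Same strain lacking NS1 served as positive control.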
CHX counter: counter-screen for Shiga toxin inhibitors: cycloheximide protein synthesis inhibition | AID 2314 | max response, % | actives 12% (n = 300,000) | cell reporter, cycloheximide protein synthesis inhibition counterscreen; in the data active = max response mostly above about 13%, no sharp cut-off; inactive = mostly below about 14%; also: read at 38.3 µM for the half of the compounds with a filed dose
Numbers stand for hits; i = inactive; ? = inconclusive; nt = no result shown. Unless noted, calls follow the shape of the dose curve; as a rule, active = well fitted curve in the direction sought with a large enough effect; inconclusive = small, poorly fitted or top-dose-only effect, or another doubt; inactive = no such curve, though single readings can be large; an effect the other way counts as inactive or inconclusive.

SMILES	Giardia FBPA inh	Shiga inhibitor	LmPK inhibitor	NS1 function inh	CHX counter
Cc1ccc(C)n1-n1c(C)nc2sc3c(c2c1=O)CCCCC3	i	i	i	i	i
COc1ccc(C(=O)Nc2ccc(S(=O)(=O)Nc3onc(C)c3C)cc2)cc1	i	i	i	i	i
CCCOC(=O)Cn1cnc2scc(-c3ccc(OC)cc3)c2c1=O	i	i	i	i	i
COc1ccccc1CN1CC(C(=O)NC2CCOCC2)CCC1=O (centres undefined)	nt	i	i	i	i
O=C1Cc2ccccc2N1c1ccccc1	i	i	i	i	i
C/C(=N\NC(=O)C(N)=O)c1ccc(Br)cc1	i	i	i	i	i
Cc1ccc(-n2cc(C(=O)c3ccccc3O)cn2)cc1	i	61	i	i	53
Cc1cccc(C(=O)O/N=C(\N)c2ccc(Br)cc2)c1	i	i	i	i	56
c1csc(-c2nnc(-c3ccc(N4CCOCC4)cc3)o2)c1	i	63	i	i	47
O=C(NCc1cccs1)C1CC1	i	i	i	i	i
COc1ccc(NC(=S)N=Nc2c(O)[nH]c3ccccc23)cc1	i	i	i	i	i
Cc1ccc(/C=C/C2=C[C@]3(C)C[C@]2(C)[C@H](c2ccc(C)cc2)CC3=O)cc1	i	nt	nt	nt	nt
COc1ccc(-n2nnnc2SCC(=O)c2cccc(OC)c2)cc1	i	i	i	i	i
COc1ccc(/C=N/NC(=S)Nc2ccccc2)cc1COc1ccc(Br)cc1	i	i	i	i	i
Cc1ccc(CNCC(=O)Nc2ccc(C)cc2Br)cc1	i	i	i	nt	i
CN(Cc1cccc(Cl)c1)C(=O)C1CCC(=O)N(C2CC2)C1 (centres undefined)	i	i	i	i	i
COC(=O)c1ccc(-c2nc(-c3cccs3)no2)cc1	i	65	i	i	40
Cc1ccc(-c2ccc(CCC(=O)O)n2-c2cccc(C(=O)O)c2)cc1	i	152	i	i	71
CCC(=O)N(Cc1cc2ccccc2[nH]c1=O)c1ccccc1OC	i	nt	i	i	i
CC1CCCCC12NC(=O)N(CC(=O)NC(=O)Nc1ccc3c(c1)OCCO3)C2=O (centres undefined)	i	105	i	i	33
CN(C)C(=O)c1cnc(-c2ccccc2)nc1-c1ccccc1	i	i	i	i	i
COc1cc(SC)ccc1C(=O)Nc1ccccc1	i	94	i	i	37
COc1cccc(C(=O)Nc2nc3ccccc3s2)c1	i	57	i	i	35
CSc1ccccc1NC(=O)c1cc2ncc(Br)cn2n1	i	94	i	i	18
CC(C)(C)c1ccc(C(=O)Nc2nnc(SCC(=O)NCC3CCCO3)s2)cc1 (centres undefined)	nt	110.4	i	i	56.3
SMILES	Giardia FBPA inh	Shiga inhibitor	LmPK inhibitor	NS1 function inh	CHX counter
O=C(CSc1nnc(-c2ccccn2)n1Cc1ccco1)c1ccccc1	i	i	i	i	i
C/C(=N\OC(=O)NC(C)C)c1sc(-c2ccccc2)nc1C	i	i	i	i	26
CC1(C)Cc2ccccc2/C(=C/C(=O)N2CCCCCC2)N1	i	i	i	i	i
CC(NC(=O)c1ccccc1Br)c1nnc(SCC(=O)NC2=NCCS2)n1C (centres undefined)	i	i	i	i	i
Nc1ccccc1SCC(=O)Nc1nc(-c2ccccc2)cs1	i	i	i	i	20
COc1ccccc1NC(=O)c1ccc(COc2ccc3c(c2)CCC3)cc1	i	i	i	i	i
O=C(Nc1nnc(-c2ccc(Cl)cc2)o1)Nc1ccccc1F	i	34	i	i	i
Cc1ccc2[nH]c3c(NCCCN4CCCC4=O)ncnc3c2c1	i	71	i	i	31
